These results are taken from article PMC7862700, “An all-to-all approach to the identification of sequence-specific readers for epigenetic DNA modifications on cytosine”.

Assay in all cases: DAPPL (digital affinity profiling via proximity ligation, sequencing); 10 mM Tris-HCl pH 7.5, 50 mM NaCl, 1 mM DTT, 4% glycerol, room temperature, 30 min; GST-TFs on glutathione beads, 16-mer random dsDNA library, 0.1% formaldehyde crosslink after washing; high values mean tight binding
Common to all, as to settings: protein: recombinant; tags: N-terminal GST; dsDNA, one strand shown

One assay has as its target T1, ERF (Homo sapiens, UniProt P50548 1-548).
T1 sequence: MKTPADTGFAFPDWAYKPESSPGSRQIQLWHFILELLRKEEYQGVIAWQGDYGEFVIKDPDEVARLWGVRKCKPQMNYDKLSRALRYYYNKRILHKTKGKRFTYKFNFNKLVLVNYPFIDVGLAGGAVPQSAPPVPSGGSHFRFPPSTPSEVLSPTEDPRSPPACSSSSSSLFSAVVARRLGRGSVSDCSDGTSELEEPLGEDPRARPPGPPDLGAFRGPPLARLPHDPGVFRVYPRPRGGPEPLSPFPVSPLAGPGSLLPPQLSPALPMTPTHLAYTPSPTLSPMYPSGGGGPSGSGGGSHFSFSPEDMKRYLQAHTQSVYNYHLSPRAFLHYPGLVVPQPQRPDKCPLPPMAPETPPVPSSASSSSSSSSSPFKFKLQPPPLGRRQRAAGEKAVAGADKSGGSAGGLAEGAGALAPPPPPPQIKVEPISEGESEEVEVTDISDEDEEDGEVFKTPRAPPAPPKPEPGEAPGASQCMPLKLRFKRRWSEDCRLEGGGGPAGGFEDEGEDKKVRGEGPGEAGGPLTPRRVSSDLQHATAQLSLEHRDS
In outline: (§1)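 Beads coated with glutathione captured GST-fused human transcription factors that had been expressed in yeast, and the factors were then given DNA barcodes and pooled with a tag-only sample. The pools were incubated with 200 nmole of a random double-stranded 16-mer DNA library in Tris/NaCl/DTT/glycerol buffer for 30 min at room temperature, washed, crosslinked with 0.1% formaldehyde and proximity-ligated with BsaI/T4 ligase at 37 °C for 1 h. PCR amplification and Illumina NextSeq500 sequencing came last. Binding signal is each hexamer's read frequency for a factor divided by its frequency for the tag-only sample.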

The next assay addresses T2, ETV3L (Homo sapiens, UniProt Q6ZN32 1-361).
T2 sequence: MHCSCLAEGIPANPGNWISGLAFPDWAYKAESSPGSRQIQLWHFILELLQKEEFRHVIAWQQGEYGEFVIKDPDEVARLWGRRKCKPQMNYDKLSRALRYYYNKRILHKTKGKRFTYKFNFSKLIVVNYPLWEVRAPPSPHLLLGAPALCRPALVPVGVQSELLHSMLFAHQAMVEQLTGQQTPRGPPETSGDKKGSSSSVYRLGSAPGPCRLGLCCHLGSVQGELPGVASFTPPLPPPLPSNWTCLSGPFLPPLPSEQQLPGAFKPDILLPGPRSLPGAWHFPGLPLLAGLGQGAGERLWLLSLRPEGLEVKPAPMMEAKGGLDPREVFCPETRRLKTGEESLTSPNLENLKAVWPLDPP
Put shortly: as §1

A further assay concerns the target T3, ETS2 (Homo sapiens, UniProt P15036 1-469).
T3 sequence: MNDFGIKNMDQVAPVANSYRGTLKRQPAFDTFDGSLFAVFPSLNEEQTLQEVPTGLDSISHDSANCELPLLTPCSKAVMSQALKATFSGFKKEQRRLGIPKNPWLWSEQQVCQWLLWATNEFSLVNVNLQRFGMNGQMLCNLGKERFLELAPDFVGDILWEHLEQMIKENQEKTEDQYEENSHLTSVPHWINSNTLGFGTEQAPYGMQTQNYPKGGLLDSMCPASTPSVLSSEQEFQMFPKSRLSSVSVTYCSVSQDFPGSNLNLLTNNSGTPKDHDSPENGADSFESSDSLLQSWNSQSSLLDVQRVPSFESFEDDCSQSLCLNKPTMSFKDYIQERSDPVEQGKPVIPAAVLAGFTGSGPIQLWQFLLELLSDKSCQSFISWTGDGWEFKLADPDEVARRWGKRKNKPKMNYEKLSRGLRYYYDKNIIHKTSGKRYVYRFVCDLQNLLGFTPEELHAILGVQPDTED
Put shortly: as §1

The target of another assay is T4, SPDEF (Homo sapiens, UniProt O95238 1-335).
T4 sequence: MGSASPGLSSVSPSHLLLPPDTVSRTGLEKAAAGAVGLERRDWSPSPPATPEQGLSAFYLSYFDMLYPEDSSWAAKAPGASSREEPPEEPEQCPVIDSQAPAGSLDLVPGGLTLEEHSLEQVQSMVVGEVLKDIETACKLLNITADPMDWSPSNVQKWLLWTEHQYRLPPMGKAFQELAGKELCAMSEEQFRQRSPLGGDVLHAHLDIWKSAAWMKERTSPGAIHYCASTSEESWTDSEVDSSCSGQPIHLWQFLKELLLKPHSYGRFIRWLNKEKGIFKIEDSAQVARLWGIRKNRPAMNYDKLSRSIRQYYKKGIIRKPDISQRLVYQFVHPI
Put shortly:
as §1

The target in the next assay is T5, ETV7 (Homo sapiens, UniProt Q9Y603 1-341).
T5 sequence: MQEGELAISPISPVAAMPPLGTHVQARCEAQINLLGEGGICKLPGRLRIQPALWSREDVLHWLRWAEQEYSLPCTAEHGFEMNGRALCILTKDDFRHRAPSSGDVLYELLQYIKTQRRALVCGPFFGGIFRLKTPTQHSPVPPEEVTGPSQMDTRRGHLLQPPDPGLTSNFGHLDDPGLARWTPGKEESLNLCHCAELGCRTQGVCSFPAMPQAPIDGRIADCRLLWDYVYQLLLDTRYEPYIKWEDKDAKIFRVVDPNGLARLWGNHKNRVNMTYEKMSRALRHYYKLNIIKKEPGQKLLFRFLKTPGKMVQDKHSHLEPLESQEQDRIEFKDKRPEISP
Put shortly:
as §1

The next assay has as its target T6, ELF5 (Homo sapiens, UniProt Q9UKW6-2 1-255).
T6 sequence: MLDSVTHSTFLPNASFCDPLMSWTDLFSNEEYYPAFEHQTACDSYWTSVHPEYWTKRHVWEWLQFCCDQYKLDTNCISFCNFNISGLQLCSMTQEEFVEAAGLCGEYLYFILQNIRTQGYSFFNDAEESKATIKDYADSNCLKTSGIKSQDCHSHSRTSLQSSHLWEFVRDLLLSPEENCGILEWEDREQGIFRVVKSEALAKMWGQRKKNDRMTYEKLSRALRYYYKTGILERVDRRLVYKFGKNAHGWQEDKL
Put shortly: as §1

Another assay has as its target T7, ETV3 (Homo sapiens, UniProt P41162-2 1-143).
T7 sequence: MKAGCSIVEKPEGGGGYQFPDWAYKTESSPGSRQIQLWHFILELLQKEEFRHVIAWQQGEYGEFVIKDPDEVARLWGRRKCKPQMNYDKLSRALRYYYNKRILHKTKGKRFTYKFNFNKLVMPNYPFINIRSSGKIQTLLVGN
Put shortly: as §1

In a further assay the target is ETV6 (Homo sapiens, UniProt P41212 1-452). In outline:
as §1

Chain of ETV6 (P41212 whole entry): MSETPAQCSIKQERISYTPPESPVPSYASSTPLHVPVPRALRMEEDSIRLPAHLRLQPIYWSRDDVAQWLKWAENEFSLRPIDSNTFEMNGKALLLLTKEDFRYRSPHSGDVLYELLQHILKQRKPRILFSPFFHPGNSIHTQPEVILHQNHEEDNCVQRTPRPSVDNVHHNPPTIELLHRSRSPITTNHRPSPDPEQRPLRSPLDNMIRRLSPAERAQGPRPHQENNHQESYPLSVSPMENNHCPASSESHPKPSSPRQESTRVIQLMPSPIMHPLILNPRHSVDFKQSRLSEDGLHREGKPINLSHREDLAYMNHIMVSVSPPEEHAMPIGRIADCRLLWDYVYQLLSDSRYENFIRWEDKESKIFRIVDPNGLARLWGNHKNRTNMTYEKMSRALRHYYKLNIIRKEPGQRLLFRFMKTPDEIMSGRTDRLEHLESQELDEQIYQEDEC

As for AATTTG, the binding signal with ERF is 1.28 fold enrichment (6-mer frequency, TF over GST control); with ETV3L it was 1.3 fold enrichment (6-mer frequency, TF over GST control); with ETS2, 1.32 fold enrichment (6-mer frequency, TF over GST control); in the assay with SPDEF, 1.24 fold enrichment (6-mer frequency, TF over GST control); with ETV7, 1.38 fold enrichment (6-mer frequency, TF over GST control); with ELF5, 1.33 fold enrichment (6-mer frequency, TF over GST control). The binding signal in the assay with ETV3 is 1.39 fold enrichment (6-mer frequency, TF over GST control); with ETV6 it was 1.22 fold enrichment (6-mer frequency, TF over GST control).

Regarding GTGGCT, the binding signal with ERF is 1.18 fold enrichment (6-mer frequency, TF over GST control); with ETV3L it was 1.07 fold enrichment (6-mer frequency, TF over GST control); in the assay with ETS2 it was 1.14 fold enrichment (6-mer frequency, TF over GST control); with SPDEF, 1.03 fold enrichment (6-mer frequency, TF over GST control); in the assay with ETV7, 1.1 fold enrichment (6-mer frequency, TF over GST control); with ELF5, 1.03 fold enrichment (6-mer frequency, TF over GST control). Further, the binding signal is 1.12 fold enrichment (6-mer frequency, TF over GST control) with ETV3 and 1.07 fold enrichment (6-mer frequency, TF over GST control) with ETV6.

Consider AAGCTC, for which the binding signal in the assay with ERF is 1.2 fold enrichment (6-mer frequency, TF over GST control); in the assay with ETV3L, 1.2 fold enrichment (6-mer frequency, TF over GST control); with ETS2 it was 1.13 fold enrichment (6-mer frequency, TF over GST control); in the assay with SPDEF, 1.06 fold enrichment (6-mer frequency, TF over GST control); with ETV7, 1.08 fold enrichment (6-mer frequency, TF over GST control); with ELF5, 1.07 fold enrichment (6-mer frequency, TF over GST control). The binding signal with ETV3 was 1.18 fold enrichment (6-mer frequency, TF over GST control); with ETV6, 1.23 fold enrichment (6-mer frequency, TF over GST control).

Regarding CACTCA, the binding signal with ERF was 1.2 fold enrichment (6-mer frequency, TF over GST control); in the assay with ETV3L it was 1.11 fold enrichment (6-mer frequency, TF over GST control); with ETS2 it was 1.16 fold enrichment (6-mer frequency, TF over GST control); with SPDEF it was 1.14 fold enrichment (6-mer frequency, TF over GST control); with ETV7, 1.21 fold enrichment (6-mer frequency, TF over GST control); with ELF5 it was 1.12 fold enrichment (6-mer frequency, TF over GST control). Moreover, the binding signal with ETV3 is 1.09 fold enrichment (6-mer frequency, TF over GST control); with ETV6, 1.14 fold enrichment (6-mer frequency, TF over GST control).

Take GCTTAG: the binding signal is 1.2 fold enrichment (6-mer frequency, TF over GST control) with ERF; 1.12 fold enrichment (6-mer frequency, TF over GST control) in the assay with ETV3L; 1.11 fold enrichment (6-mer frequency, TF over GST control) with ETS2; 1.17 fold enrichment (6-mer frequency, TF over GST control) with SPDEF; 1.13 fold enrichment (6-mer frequency, TF over GST control) with ETV7; 1.01 fold enrichment (6-mer frequency, TF over GST control) in the assay with ELF5. For the same sequence, the binding signal was 1.19 fold enrichment (6-mer frequency, TF over GST control) with ETV3 and 1.07 fold enrichment (6-mer frequency, TF over GST control) with ETV6.

On to CTCACC, for which the binding signal with ERF is 1.33 fold enrichment (6-mer frequency, TF over GST control); with ETV3L it was 1.16 fold enrichment (6-mer frequency, TF over GST control); with ETS2, 1.11 fold enrichment (6-mer frequency, TF over GST control); in the assay with SPDEF, 1.12 fold enrichment (6-mer frequency, TF over GST control); with ETV7, 1.06 fold enrichment (6-mer frequency, TF over GST control); with ELF5, 1.15 fold enrichment (6-mer frequency, TF over GST control). Also, the binding signal with ETV3 was 1.14 fold enrichment (6-mer frequency, TF over GST control); with ETV6, 1.08 fold enrichment (6-mer frequency, TF over GST control).

CGGAAA: the binding signal is 1.77 fold enrichment (6-mer frequency, TF over GST control) with ERF; 2.05 fold enrichment (6-mer frequency, TF over GST control) with ETV3L; 2.07 fold enrichment (6-mer frequency, TF over GST control) with ETS2; 2.03 fold enrichment (6-mer frequency, TF over GST control) with SPDEF; 1.97 fold enrichment (6-mer frequency, TF over GST control) in the assay with ETV7; 2.58 fold enrichment (6-mer frequency, TF over GST control) in the assay with ELF5. The binding signal with ETV3 is 2.26 fold enrichment (6-mer frequency, TF over GST control); with ETV6 it was 2.53 fold enrichment (6-mer frequency, TF over GST control).

As to CAGGAT, the binding signal is 1.15 fold enrichment (6-mer frequency, TF over GST control) in the assay with ERF; 1.3 fold enrichment (6-mer frequency, TF over GST control) with ETV3L; 1.19 fold enrichment (6-mer frequency, TF over GST control) with ETS2; 2.03 fold enrichment (6-mer frequency, TF over GST control) in the assay with SPDEF; 1.09 fold enrichment (6-mer frequency, TF over GST control) with ETV7; 1.28 fold enrichment (6-mer frequency, TF over GST control) in the assay with ELF5. Also, the binding signal with ETV3 was 1.22 fold enrichment (6-mer frequency, TF over GST control); with ETV6, 1.19 fold enrichment (6-mer frequency, TF over GST control).
